This is part of a sample that, as a whole, favours compounds with a hit. Of some 83,000 tested, about 20% had one in any assay.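 Cell lines were cultured in 96-well plates, exposed to a single compound concentration, and assessed for percent growth 48 hours later.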 Calls of active or inactive are those of the source. Rule for the calls: active = growth percent below 10; inactive = the rest.
system: LOX IMVI melanoma; assay: NCI-60 one-dose screen, 48 h (100 = growth as untreated, 0 = no growth, -100 = all killed); details: 10 µM unless noted

| Compound | growth |
| --- | --- |
| CCS(=O)(=O)Nc1cccc(Nc2c3cccc(C)c3nc3c(C)cccc23)c1OC | 12.8% (inactive) |
| Cc1nn(-c2ccccc2)c2nc3c(nc12)C1=NCCN1C(c1ccc(Cl)cc1)N3 (stereo not drawn) | 79.1% (inactive) |
| O=C(Nc1cccc(C2=NCCN2)c1)c1ccc(N=Nc2ccc(C(=O)Nc3cccc(C4=NCCN4)c3)cc2)cc1 | 75.8% (inactive) |
| COC(=O)[C@@H](Cc1c[nH]c2ccccc12)NC(=O)/C=C/c1ccccc1 | 38.3% (inactive) |
| CCOC(=O)C(CCCCC(NC(C)=O)(C(=O)OCC)C(=O)OCC)(NC(C)=O)C(=O)OCC | 98.3% (inactive) |
| COc1ccc(-c2cc(-c3cc4ccccc4oc3=O)n(-c3ccccc3)n2)cc1 | 59.8% (inactive) |
| CC(C)N(C(=S)SSC(=S)N(C(C)C)C(C)C)C(C)C | 97.1% (inactive) |
| CCOC(OCC)c1cnc2nc(NC(C)=O)[nH]c(=O)c2n1 | 100% (inactive) |
| CC(C)(C)c1cc(C[P+](c2ccccc2)(c2ccccc2)c2ccccc2)cc(C(C)(C)C)c1O | 5.93% (active) |
| N#Cc1ccc(-c2ccc(-c3cccs3)o2)cc1F | 80.2% (inactive) |
| CCN(C(=O)CCl)C(C)(C)C(SSSC(c1ccc(Cl)cc1)C(C)(C)N(CC)C(=O)CCl)c1ccc(Cl)cc1 (stereo not drawn) | 66.6% (inactive) |
| N=C(N)c1ccc(-c2ccc(-c3ccco3)o2)cc1F | -9.26% (active) |
| COc1ccc(/C=C/c2nc(NCCCN(C)C)c3ccccc3n2)cc1 | -67.1% (active) |
| COc1cc2c(cc1OC)-c1cc(OC)c(OC)cc1C(CN(C)C)C2 (stereo not drawn) | 71.1% [100 µM] (inactive) |
| CCCCCCCCN=C(NCCCCCCCC)SCc1cccc2ccccc12 | -96% (active) |
| N=C(N)c1ccc(-c2ccc(-c3cccs3)s2)cc1F | -76.7% (active) |
| COc1ccc2nc(-c3ccc(-c4noc(-c5ccc(Cl)cc5)n4)cc3)[nH]c2c1 | 57.3% (inactive) |
| Cc1cccc2nc3ccccc3c(Nc3ccc(NS(C)(=O)=O)cc3)c12 | 33.8% (inactive) |
| CC(C)CCSc1nc(Nc2ccccc2)c(C#N)c(-c2ccc(F)cc2)n1 | 60.4% (inactive) |
| COc1cc(OC)cc(-c2ccc(-c3ccc(C(=N)N)s3)s2)c1 | -71.6% (active) |

| Compound | growth |
| --- | --- |
| COc1ccc(-c2ccc(-c3ccc(C(=N)N)s3)s2)cc1 | -74.7% (active) |
| C#CCO[C@H]1CC[C@H](OCC#C)[C@@H]2[C@H]1[C@H]1C[C@@H]3[C@@]4(C)CCC[C@@](C)(C(=O)OC)[C@@H]4CC[C@@]23C=C1C(C)C | -64.5% (active) |
| COC(=O)[C@H](Cc1cn(C)cn1)NC(=O)[C@H](CC(C)C)NC(=O)Nc1cc(C(F)(F)F)cc(C(F)(F)F)c1 | -86.6% [100 µM] (active) |
| O=C1CCCN1C1CCN2CCCc3cccc1c32 (stereo not drawn) | 101% (inactive) |
| O=C(CCCN1CCC(O)(c2ccc(Br)cc2)CC1)c1ccc(F)cc1 | 53.7% (inactive) |
| COc1ccc(/C=N/NC(N)=S)c(OC)n1 | 102% (inactive) |
| CCN1C(=O)N(CC)C2C1N=C(SC)N2/N=C/C=C/c1ccccc1OC (stereo not drawn) | 14.6% (inactive) |
| C/C(=N\Nc1ccc([N+](=O)[O-])cn1)c1ccc(N)cc1 | 100% (inactive) |
| N/C(=N\O)c1ncc(-c2ccc(C(F)(F)F)cc2)c(NC2CCCCCC2)n1 | -73.5% [100 µM] (active) |
| O=[N+]([O-])c1ccc(Sc2nc(Cl)nc(NC3CCCC3)n2)cc1 | -87.9% [100 µM] (active) |
| Cc1cc2nc(CN)[nH]c2cc1C | 109% (inactive) |
| ClC1=NC(Cl)C(Cl)=N/C1=N\c1ncn[nH]1 (stereo not drawn) | -50.7% (active) |
| COc1ccc(CNc2c3ccccc3nc3ccccc23)cc1F | 1.25% (active) |
| CCOC(=O)C1C(=O)C=C(c2ccccc2)CC1c1sc(N(C)Cc2ccccc2)nc1Cl (stereo not drawn) | 88.2% (inactive) |
| CCOC(=O)c1cc(C(=O)OCC)c(C)nc1C | 107% (inactive) |
| O=C1OCC2=C1C(c1ccccc1)c1cc3c(cc1N2CCO)CCC3 (stereo not drawn) | 28.5% (inactive) |
| O=C(CC(=O)c1ccccc1F)Nc1ccc([N+](=O)[O-])cc1 | 99.7% (inactive) |
| Cc1cc(Nc2c3ccccc3nc3ccccc23)ccc1NS(C)(=O)=O | 28.3% (inactive) |
| COC(=O)CSc1ccc(Cl)cc1 | 102% (inactive) |

system: SK-MEL-28 melanoma; assay: as above; details: 10 µM unless noted

| Compound | growth |
| --- | --- |
| CCS(=O)(=O)Nc1cccc(Nc2c3cccc(C)c3nc3c(C)cccc23)c1OC | 56.9% (inactive) |
| Cc1nn(-c2ccccc2)c2nc3c(nc12)C1=NCCN1C(c1ccc(Cl)cc1)N3 (stereo not drawn) | 73.3% (inactive) |
| O=C(Nc1cccc(C2=NCCN2)c1)c1ccc(N=Nc2ccc(C(=O)Nc3cccc(C4=NCCN4)c3)cc2)cc1 | 59.3% (inactive) |
| COC(=O)[C@@H](Cc1c[nH]c2ccccc12)NC(=O)/C=C/c1ccccc1 | 44.3% (inactive) |
| CCOC(=O)C(CCCCC(NC(C)=O)(C(=O)OCC)C(=O)OCC)(NC(C)=O)C(=O)OCC | 97% (inactive) |
| COc1ccc(-c2cc(-c3cc4ccccc4oc3=O)n(-c3ccccc3)n2)cc1 | 106% (inactive) |
| CC(C)N(C(=S)SSC(=S)N(C(C)C)C(C)C)C(C)C | 100% (inactive) |
| CCOC(OCC)c1cnc2nc(NC(C)=O)[nH]c(=O)c2n1 | 105% (inactive) |
| CC(C)(C)c1cc(C[P+](c2ccccc2)(c2ccccc2)c2ccccc2)cc(C(C)(C)C)c1O | 38.4% (inactive) |
| N#Cc1ccc(-c2ccc(-c3cccs3)o2)cc1F | 91.9% (inactive) |
| CCN(C(=O)CCl)C(C)(C)C(SSSC(c1ccc(Cl)cc1)C(C)(C)N(CC)C(=O)CCl)c1ccc(Cl)cc1 (stereo not drawn) | -24.6% (active) |
| N=C(N)c1ccc(-c2ccc(-c3ccco3)o2)cc1F | -46.8% (active) |
| COc1ccc(/C=C/c2nc(NCCCN(C)C)c3ccccc3n2)cc1 | 77.5% (inactive) |
| COc1cc2c(cc1OC)-c1cc(OC)c(OC)cc1C(CN(C)C)C2 (stereo not drawn) | 41.4% [100 µM] (inactive) |
| CCCCCCCCN=C(NCCCCCCCC)SCc1cccc2ccccc12 | -87.8% (active) |
| N=C(N)c1ccc(-c2ccc(-c3cccs3)s2)cc1F | -96% (active) |
| COc1ccc2nc(-c3ccc(-c4noc(-c5ccc(Cl)cc5)n4)cc3)[nH]c2c1 | 79.7% (inactive) |
| Cc1cccc2nc3ccccc3c(Nc3ccc(NS(C)(=O)=O)cc3)c12 | 73% (inactive) |
| CC(C)CCSc1nc(Nc2ccccc2)c(C#N)c(-c2ccc(F)cc2)n1 | 87.3% (inactive) |
| COc1cc(OC)cc(-c2ccc(-c3ccc(C(=N)N)s3)s2)c1 | -85.3% (active) |

| Compound | growth |
| --- | --- |
| COc1ccc(-c2ccc(-c3ccc(C(=N)N)s3)s2)cc1 | -75.5% (active) |
| C#CCO[C@H]1CC[C@H](OCC#C)[C@@H]2[C@H]1[C@H]1C[C@@H]3[C@@]4(C)CCC[C@@](C)(C(=O)OC)[C@@H]4CC[C@@]23C=C1C(C)C | 102% (inactive) |
| COC(=O)[C@H](Cc1cn(C)cn1)NC(=O)[C@H](CC(C)C)NC(=O)Nc1cc(C(F)(F)F)cc(C(F)(F)F)c1 | -100% [100 µM] (active) |
| O=C1CCCN1C1CCN2CCCc3cccc1c32 (stereo not drawn) | 115% (inactive) |
| O=C(CCCN1CCC(O)(c2ccc(Br)cc2)CC1)c1ccc(F)cc1 | 74.6% (inactive) |
| COc1ccc(/C=N/NC(N)=S)c(OC)n1 | 98.5% (inactive) |
| CCN1C(=O)N(CC)C2C1N=C(SC)N2/N=C/C=C/c1ccccc1OC (stereo not drawn) | 51.5% (inactive) |
| C/C(=N\Nc1ccc([N+](=O)[O-])cn1)c1ccc(N)cc1 | 113% (inactive) |
| N/C(=N\O)c1ncc(-c2ccc(C(F)(F)F)cc2)c(NC2CCCCCC2)n1 | 10.3% [100 µM] (inactive) |
| O=[N+]([O-])c1ccc(Sc2nc(Cl)nc(NC3CCCC3)n2)cc1 | -97.8% [100 µM] (active) |
| Cc1cc2nc(CN)[nH]c2cc1C | 108% (inactive) |
| ClC1=NC(Cl)C(Cl)=N/C1=N\c1ncn[nH]1 (stereo not drawn) | 15.1% (inactive) |
| COc1ccc(CNc2c3ccccc3nc3ccccc23)cc1F | 46.7% (inactive) |
| CCOC(=O)C1C(=O)C=C(c2ccccc2)CC1c1sc(N(C)Cc2ccccc2)nc1Cl (stereo not drawn) | 109% (inactive) |
| CCOC(=O)c1cc(C(=O)OCC)c(C)nc1C | 112% (inactive) |
| O=C1OCC2=C1C(c1ccccc1)c1cc3c(cc1N2CCO)CCC3 (stereo not drawn) | 42.7% (inactive) |
| O=C(CC(=O)c1ccccc1F)Nc1ccc([N+](=O)[O-])cc1 | 100% (inactive) |
| Cc1cc(Nc2c3ccccc3nc3ccccc23)ccc1NS(C)(=O)=O | 57.2% (inactive) |
| COC(=O)CSc1ccc(Cl)cc1 | 108% (inactive) |

— PubChem BioAssay (NCI)
